Source: PubChem
A549 tox-1 = Nrf2 qHTS screen for inhibitors: counterscreen for cytotoxicity. A549 ARE-Fluc cells, CellTiter-Fluor viability, 18-24 h. Potency, µM (doses to about 46 µM), without a hit: at the highest dose activity change, negative = cytotoxicity, usual class: inhibitors. actives 0.16% (n = 390,000). AID 504648, 2011; further: potency means the concentration at half of the fitted maximal effect; on the % scale 0 is the no-effect control and ±100 the full control effect
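A549 ARE-Fluc cells in 5% FBS OPTI-MEM, 5000 cells/well, rested 2 h then exposed to compounds in concentration-response for 18-24 h at 37 °C. Viability by CellTiter-Fluor fluorescence (Ex 405/Em 525) after 30 min; luciferase luminescence (BugLite, 15 min, RT) read afterwards.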
ClpP mod = qHTS Assay for Activators of ClpP. ATP-dependent Clp protease proteolytic subunit (Bacillus subtilis (strain 168)), P80244. purified B. subtilis ClpP, FRET peptide cleavage, 20 min. Potency, µM (highest dose often 57.5 µM), for inactives: at the top dose activity change, negative = active. actives 1.9% (n = 340,000). AID 651965, 2013; active means well fitted falling curve with a large enough effect; inconclusive means small, poorly fitted or top-dose-only effect; inactive means no such curve, though single readings can be large or run the other way; further: potency means the concentration at half of the fitted maximal effect; the source files actives as falling curves though it sought activators and does not explain the sign; nearly all actives have a fitted effect of over 65% in size
Target sequence (P80244 whole entry, looked up): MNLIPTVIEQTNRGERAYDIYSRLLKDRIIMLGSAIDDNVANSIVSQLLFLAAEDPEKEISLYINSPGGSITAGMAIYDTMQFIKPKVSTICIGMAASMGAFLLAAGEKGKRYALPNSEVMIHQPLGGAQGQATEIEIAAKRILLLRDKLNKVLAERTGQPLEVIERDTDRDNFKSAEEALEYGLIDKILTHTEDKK
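FRET quenching reversal measured ClpP activation: 10 microg/mL B. subtilis ClpP at pH 8 with the FRET-FV decapeptide, read at 430 nm after 320 nm excitation. The 20-min minus 0-min signal was scaled between DMSO/no-enzyme wells and ADEP (5.8 microM final).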
Nrf2 inh = Nrf2 qHTS screen for inhibitors. actives 2.1% (n = 360,000). Potency, µM (doses to about 46 µM), inactives show at the highest dose activity change, negative = inhibition, hits mostly inhibitors. A549 ARE-Fluc reporter, luciferase luminescence, 18-24 h; further: potency means the concentration at half of the fitted maximal effect; on the % scale 0 is the no-effect control and ±100 the full control effect; nearly all actives have a fitted effect of over 60% in size
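A549 ARE_Fluc cells, 5000/well, 5% FBS OPTI-MEM; compounds in dose-response, 18-24 h at 37 °C/5% CO2; CellTiter-Fluor viability read (Ex 405/Em 525), then BugLite luciferase luminescence = Nrf2 activity.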
TCR act = Activators of T cell receptors: qHTS campaign. primary human leukocytes, anti-CD3, IL-2 HTRF, 48 h. Potency, µM (series often up to 9.22 µM), for inactives: at the highest dose activation of IL-2 secretion, actives largely listed as activators. AID 504894, 2011. 330,000 tested, under 10 active; further: % of control where 0% means no effect
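HTRF read-out of IL-2 secretion: europium cryptate donor excited at 320nm, d2 acceptor emission at 665nm. Cells were primary human leukocytes incubated 48 hr with compounds and a-CD3 beads, supplying TCR signal only.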
miR-21 act = qHTS Assay for Modulators of miRNAs and/orActivators of miR-21. Potency, µM (doses to about 38.3 µM), inactives show at the highest dose activity change, positive = activation, hits mostly activators. 340,000 tested, under 10 active. HeLa miR-21 FLuc reporter, luciferase, 48 h;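 further: % of control where 0% means no effect; miR-21 action dims this reporter so a rising signal means less miR-21 action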
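Compounds were titrated across several concentrations (up to approximately 40 uM) and incubated 48 hours with HeLa miR-21-FLuc reporter cells (miR-21 target sequence downstream of FLuc, endogenous miR-21). Readout was firefly luciferase luminescence after lytic detection reagent.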
Nrf2 activator = qHTS of Nrf2 Activators | AREc32 ARE-luciferase reporter (MCF7-derived line), luminescence, 24 h | Potency, µM (doses to about 46.1 µM), for the others: top-dose activation, hits mostly activators | actives 0.31% (n = 410,000) | AID 624171, 2012; further: potency means the concentration at half of the fitted maximal effect; % of control where 0% means no effect; nearly all actives have a fitted effect of over 65% in size
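ARE activation measured as luciferase luminescence (Steady-Glo, 30 min RT) in AREc32_Fluc cells after 24 hr compound exposure at 37 deg C, 5% CO2; cells seeded overnight at 1000/well in OPTI-MEM, 5% FBS.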
FLuc enzyme inh = Nrf2 qHTS screen for inhibitors: Purified Fluc Biochemical Counterscreen for Hit Validation | Potency, µM (titrated, usually from 57.5 µM), for the others: at the highest dose activity change, negative = inhibition, hits mostly inhibitors | actives 4% (n = 1,400) | shares compounds with Nrf2 inh | purified firefly luciferase, luminescence inhibition; further: potency means the concentration at half of the fitted maximal effect; on the % scale 0 is the no-effect control and ±100 the full control effect; nearly all actives have a fitted effect of over 65% in size
Target sequence (P08659 whole entry, looked up): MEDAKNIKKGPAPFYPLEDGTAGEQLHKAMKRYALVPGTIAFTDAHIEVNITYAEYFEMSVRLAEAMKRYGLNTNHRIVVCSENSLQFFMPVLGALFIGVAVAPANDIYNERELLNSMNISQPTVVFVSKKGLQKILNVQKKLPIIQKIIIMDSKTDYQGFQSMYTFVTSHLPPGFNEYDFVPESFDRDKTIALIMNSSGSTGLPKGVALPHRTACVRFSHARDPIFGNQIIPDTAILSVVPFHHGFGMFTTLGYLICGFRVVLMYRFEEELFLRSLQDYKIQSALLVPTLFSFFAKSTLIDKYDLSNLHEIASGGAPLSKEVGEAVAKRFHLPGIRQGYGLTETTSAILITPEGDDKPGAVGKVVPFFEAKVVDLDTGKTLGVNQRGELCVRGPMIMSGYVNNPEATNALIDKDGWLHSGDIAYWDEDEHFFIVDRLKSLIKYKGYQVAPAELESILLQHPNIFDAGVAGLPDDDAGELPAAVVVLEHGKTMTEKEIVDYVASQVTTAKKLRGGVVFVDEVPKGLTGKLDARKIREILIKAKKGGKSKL
A549 tox-2 = Nrf2 qHTS screen for inhibitors: A549 ARE-Fluc Cytotoxicity Counterscreen for Hit Validation | shares compounds with Nrf2 inh | actives 2% (n = 1,400) | AID 720523, 2013 | Potency, µM (doses to about 46.1 µM), for the others: at the highest dose activity change, negative = cytotoxicity, hits mostly inhibitors | A549 ARE-Fluc cells, cytotoxicity counterscreen;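 further: potency means the concentration at half of the fitted maximal effect; cells exposed to compounds for 18 to 24 hours; on the % scale 0 is the no-effect control and ±100 the full control effect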
ARE-Fluc inh = Nrf2 qHTS screen for inhibitors: Nrf2 A549 ARE-Fluc Confirmation Assay for Hit Validation. shares compounds with Nrf2 inh. A549 ARE-firefly luciferase reporter, luminescence. Potency, µM (titrated, usually from 46.1 µM), inactives show at the highest dose activity change, negative = inhibition, most hits filed as inhibitors. actives 74% (n = 1,400). AID 720524, 2013; further: potency means the concentration at half of the fitted maximal effect; on the % scale 0 is the no-effect control and ±100 the full control effect; nearly all actives have a fitted effect of over 65% in size
* marks the source's active call; other numbers are inactive results; ? = inconclusive; · = no result shown; [ ] = remark or other dose. This is a sample that favours compounds with a hit; in the whole collection about 3.7% have one here. Unless noted, the call rests on the fitted dose curve; in most records, active means well fitted curve in the direction sought with a large enough effect; inconclusive means small, poorly fitted or top-dose-only effect, or another doubt; inactive means no such curve, though single readings can be large; an effect the other way counts as inactive or inconclusive.

SMILES | A549 tox-1 | ClpP mod | Nrf2 inh | TCR act | miR-21 act | Nrf2 activator | FLuc enzyme inh | A549 tox-2 | ARE-Fluc inh
CC1=C(N2CC2)C(=O)C(CO)=C(N2CC2)C1=O | 9.2µM* | 2% | 0.52µM* | 2% | · | -3% | 2% | -10% | 1.6µM*
CC1=C/C(=N\NC(=S)NCCc2ccccc2)CC(C)(C)C1 | 4% | · | ? | 4% | -44% | 5% | · | · | ·
Cc1ccc(S(=O)(=O)Nc2ccc3ncccc3c2[N+](=O)[O-])cc1 | -7% | 1% | ? | -1% | · | 17% | · | · | ·
Nc1c(C(=O)Nc2ccc(Cl)cc2)sc2nc3c(cc12)N1CCC3CC1 | -5% | 4% | ? | · | 12% | 1% | · | · | ·
CC[C@@]1(O)C(=O)OCc2c1cc1n(c2=O)Cc2cc3ccccc3nc2-1 | -14% | 4% | 2.1µM* | · | ? | · | 2% | ? | 0.46µM*
CC(=O)c1cn(Cc2ccccc2C#N)c2ccccc12 | ? | · | 1µM* | 0% | 20% | 1% | 3% | -12% | -34%
C[C@@H]1O[C@@H](O[C@@H]2C=C3CCC4C(CC[C@]5(C)[C@@H](c6ccc(=O)oc6)CC[C@]45O)[C@@]3(C)CC2)[C@H](O)[C@H](O)[C@H]1O (stereo not given in full) | ? | 0% | ? | 1% | · | -2% | · | · | ·
CC(C)(C)OC(=O)NCc1ccc(CNC(=O)c2nc[nH]c2C(=O)NCc2ccc(CNC(=O)OC(C)(C)C)cc2)cc1 | 3% | -4% | 6.5µM* | -5% | · | 5% | 3% | -13% | 13µM*
NNC(=O)c1nc[nH]c1C(=O)Nc1ccc(Cl)cc1C(=O)c1ccccc1 | 13% | -2% | 19% | -3% | -2% | 0% | · | · | ·
CCC1(O)C(=O)OCc2c1cc1n(c2=O)Cc2cc3cc(O)ccc3nc2-1 (stereo not given) | 14% | 4% | 2.3µM* | -32% | · | -2% | -8% | 12% | 0.41µM*
O=C(NCC(c1cccs1)N1CCOCC1)c1cc([N+](=O)[O-])cc([N+](=O)[O-])c1 (stereo not given) | -11% | -4% | ? | 5%[46.1 µM] | -4% | 2% | · | · | ·
CCC(C)C1NC(=O)C(NC(=O)C(CC(C)C)N(C)C(=O)C2CCCN2C(=O)C(C)O)C(C)OC(=O)C(Cc2ccc(OC)cc2)N(C)C(=O)C2CCCN2C(=O)C(CC(C)C)NC(=O)[C@H](C)C(=O)[C@H](C(C)C)OC(=O)CC1O (stereo not given in full) | 0.037µM* | 5% | 0.0073µM* | -1% | · | -1% | 2% | ? | 0.01µM*
COc1ccc(CC2NCC(O)C2OC(C)=O)cc1 (stereo not given) | ? | 0% | 0.46µM* | 3% | · | -5% | 1% | -5% | 1.5µM*
COc1ccc(CN2CCN(C(=O)Cn3c(=O)oc4cc(Cl)ccc43)CC2)c(OC)c1OC | ? | 1% | 2.9µM* | -20% | 15% | 5% | -1% | -9% | ?
C[n+]1ccc(-c2ccccc2)c2ccccc21 | -15% | 5% | 1.5µM* | 3% | · | 1% | 0% | -1% | ·
Cc1ccc2c(c1)C1CN(C)CCC1N2C(=O)c1ccccc1NS(=O)(=O)c1cccc(C(F)(F)F)c1 (stereo not given) | ? | -1% | ? | 1%[46.1 µM] | -11% | 5% | · | · | ·
COc1ccc(C=C2C(=O)N(C)C(=O)N(C)C2=O)cc1CSc1ccccn1 | 11% | 12% | -6% | 5% | -10% | 21% | · | · | ·
COc1cccc(Cn2c(=O)oc3ccccc32)c1 | 3% | · | 22% | 1% | -44% | 6% | · | · | ·
CCOc1ccc(CC(=O)Nc2ccc3c(c2)N(C)C(=O)c2ccccc2S3)cc1OCC | -19% | 0% | · | · | ? | 8% | · | · | ·
COC(=O)C12OCC34C(CC5C(C)=C(O)C(=O)CC5(C)C3C(O)C1O)OC(=O)C(OC(=O)/C=C(\C)C(C)C)C24 (stereo not given) | 0.29µM* | 63% | 0.058µM* | 12% | · | -2% | 0% | -12% | 1.2µM*
COc1ccc(C=C(C(=O)O)c2ccc(OC)cc2)cc1 | 1% | 1% | ? | 2% | · | 0% | · | · | ·
COc1ccc(C/C(=N\OC(C)=O)c2ccc(OC)cc2)cc1 | 3% | · | ? | -2% | -26% | 4% | · | · | ·
O=P1(Oc2ccccc2)CC=CC(COCc2ccccc2)O1 (stereo not given) | -4% | · | 5% | · | · | · | · | · | ·
N#Cc1cc2c(nc1SCC(=O)Nc1ccc(C(F)(F)F)cc1)C1CCN2CC1 | -11% | 9% | 8.2µM* | · | ? | 0% | 1% | -3% | 12µM*
COC(COC(N)=O)C1=C(N2CC2)C(=O)C(C)=C(N2CC2)C1=O (stereo not given) | 10µM* | -19% | 2.1µM* | 0% | · | 3% | -2% | -11% | 0.058µM*
CCOC(=O)c1[nH]c(=O)c2ccccc2c1O | -3% | -28% | ? | 0%[46.1 µM] | -14% | 0% | · | · | ·
N#Cc1cc2c(nc1SCC(=O)Nc1ccc(Cl)c(C(F)(F)F)c1)C1CCN2CC1 | -19% | -6% | 7.3µM* | · | ? | 0% | -1% | -30% | 7.3µM*
COc1ccc(CN2CCc3nc(N4CCN(c5ccc(F)cc5)CC4)ncc3C2)c(OC)c1OC | -28% | -12% | · | · | ? | 0% | · | · | ·
CC(=O)OC[C@]12CCC(C)=C[C@H]1O[C@@H]1[C@H](O)[C@@H](OC(C)=O)[C@@]2(C)[C@]12CO2 | ? | -4% | 0.018µM* | 6% | ? | -2% | 0% | -9% | 2.6µM*
